# Assay outcomes as filed in PubChem BioAssay.
# Shown are actives, neighbours in structure and some others; about 11% of the full set was active somewhere.
# ALDH1A1 inh – inhibitors of human aldehyde dehydrogenase 1A1; P00352; Purified ALDH1A1, NADH fluorescence, propionaldehyde substrate; Potency, µM (series often up to 75.3 µM), without a hit: at the top dose activity, negative = inhibition, hits mostly inhibitors; 220,000 tested, 7.3% active; AID 1030; active = well fitted inhibition curve with a large enough effect, not every such curve was filed as active; inconclusive = small, poorly fitted or top-dose-only effect, or another doubt; inactive = no such curve, though single readings can be large or run the other way;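 note: potency is the fitted concentration of half-maximal effect; plate controls were no enzyme wells and a reference inhibitor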
# Target sequence (P00352 whole entry, looked up): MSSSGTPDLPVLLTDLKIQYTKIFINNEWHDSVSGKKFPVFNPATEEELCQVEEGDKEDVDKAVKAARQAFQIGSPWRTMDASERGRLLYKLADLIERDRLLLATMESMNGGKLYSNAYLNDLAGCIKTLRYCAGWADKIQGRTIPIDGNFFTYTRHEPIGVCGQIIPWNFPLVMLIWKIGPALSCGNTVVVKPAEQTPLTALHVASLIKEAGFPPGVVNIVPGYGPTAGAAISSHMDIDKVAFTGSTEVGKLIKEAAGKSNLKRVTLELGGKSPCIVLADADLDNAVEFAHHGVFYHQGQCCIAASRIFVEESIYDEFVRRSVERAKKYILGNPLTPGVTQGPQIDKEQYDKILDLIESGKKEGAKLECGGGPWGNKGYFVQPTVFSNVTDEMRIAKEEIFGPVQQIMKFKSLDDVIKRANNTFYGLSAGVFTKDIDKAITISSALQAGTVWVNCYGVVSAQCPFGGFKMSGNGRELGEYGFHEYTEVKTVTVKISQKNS
# IMPase cell inh – IMPase inhibition in cells; P97697; CHO-M1 cells, IP1 accumulation, HTRF TR-FRET ratio; inhibition (IP1 accumulation), % at 46.1 µM; 120,000 tested, under 10 active; active = well fitted curve in the direction sought with a large enough effect in the signal ratio, not every such curve was filed as active; inconclusive = small, poorly fitted or top-dose-only effect, or a change in a side signal; inactive = no such curve, though single readings can be large or run the other way; the % refers to the signal ratio;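 note: cells stimulated with carbachol in lithium chloride buffer; plate controls were DMSO basal wells for no effect and reference inhibitor wells for full effect; higher means more IMPase inhibition seen as more IP1 and lower FRET ratio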
#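 Seeded CHO-M1 cells were dosed with compound at up to 46 uM, stimulated with carbachol for 30 min, then lysed in IP-One detection reagents. Higher IP1 lowers the TR-FRET signal.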
# HPGD block – blocks human HPGD enzyme activity. P15428. purified HPGD, NADH fluorescence kinetic, PGE2 substrate. Potency, µM, without a hit: top-dose activity change, negative = inhibition, hits mostly inhibitors. 150,000 tested, 4.3% active; active = well fitted inhibition curve with a large enough effect, not every such curve was filed as active; inconclusive = small, poorly fitted or top-dose-only effect, or another doubt; inactive = no such curve, though single readings can be large or run the other way; note: potency is the fitted concentration of half-maximal effect
#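 NADH formation kinetics: reaction with 30 uM PGE2 and 1 mM NAD+ (final), 20 nM enzyme, Tris-HCl pH 8 with Tween 20, after 15 min compound preincubation at room temperature. Fluorescence change, last versus first of five reads.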
# ALOX12 inhib – inhibitors of human 12-lipoxygenase (ALOX12) | AID 1452 | purified 12-hLO, xylenol orange hydroperoxide absorbance | Potency, µM (top dose mostly 57.1 µM), for the others: top-dose activity change, negative = inhibition, usual class: inhibitors | 150,000 tested, 0.12% active | P18054; note: potency is the fitted concentration of half-maximal effect; nearly all actives have a fitted effect of over 55% in size
#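 Purified human 12hLO (150 nM final) was preincubated with compounds for 15 min at room temperature in 25 mM Hepes pH 7.0, 0.01% Triton X-100, then reacted with 40 uM arachidonic acid for 30 min. Hydroperoxide was detected with ferrous iron/xylenol orange.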
# PNC assembly inh – perinucleolar compartment assembly inhibition. PC3M PTB-GFP, PNC prevalence imaging, 16 h; active compounds read low. AID 2417. activity change (PNC), negative = inhibition, % at 10 µM. 140,000 tested, 3.1% active;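 active = readout at or below -70, meaning at least 70% loss of cells showing the perinucleolar compartment, a nuclear body marking cancer cells; inconclusive = readout between -30 and a set limit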;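 note: plate controls were DMSO wells for no effect and camptothecin positive control wells for full effect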
#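 PC3M cells stably expressing PTB-GFP, 750–1000 cells/well, treated 16 h at 37 °C with compound (23 nl of library stock), in duplicate. After paraformaldehyde fixation and Hoechst stain, imaged at 20x; PNC prevalence scored by image analysis.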
# IMPase Li cell – cell-permeable IMPase inhibitors with lithium potentiation; CHO-M1 cells, IP1 TR-FRET (IP-One), carbachol + lithium; Potency, µM (titrated, usually from 59.4 µM), for the others: top-dose activity, negative = IMPase inhibition, hits mostly inhibitors; 210,000 tested, 0.35% active;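 note: IP1 builds up when IMPase is blocked and the TR-FRET signal falls; potency is the fitted concentration of half-maximal effect; plate controls were basal vehicle for no effect and high inhibitor control for full effect; nearly all actives have a fitted effect of over 50% in size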
#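 Steps: plate 2000 CHO-M1 cells per well and culture 16–30 h; add compound and lithium; incubate 30 min, 37C; add d2-IP1 tracer and Eu cryptate anti-IP1 antibody in lysis buffer; read after 10 min at room temperature.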
# Starred values were filed as active, the others as inactive; ? = inconclusive; nt = not tested or not shown; [ ] = dose if it differs, or a comment. Unless noted, calls come from the whole dose curve; as a rule, active = well fitted curve in the direction sought with a large enough effect; inconclusive = small, poorly fitted or top-dose-only effect, or another doubt; inactive = no such curve, though single readings can be large; an effect the other way counts as inactive or inconclusive. Unless noted, % is set by controls: 0 for no effect and ±100 for the full control effect.
SMILES,ALDH1A1 inh,IMPase cell inh,HPGD block,ALOX12 inhib,PNC assembly inh,IMPase Li cell
CN(C)C(=O)c1ccc(-c2ccc3ncnc(N4CCNCC4)c3c2)cc1,-17.1%,nt,nt,nt,nt,6.9%
O=C(Nc1ccccn1)C(=O)Nc1ccccn1,7.7%,nt,nt,nt,nt,nt
COC(=O)c1ccc(C(NC(=O)OCc2ccccc2)/C(C)=C/[C@@H](C)C(=O)NCCc2c[nH]c3ccc(OC)cc23)cc1 (some centres undefined),-13.2%,nt,-13.1%,-7.0%,nt,0.8%
Brc1cc2c(cc1/C=N/Nc1nc(N3CCOCC3)nc(N3CCOCC3)n1)OCO2,20µM*,-5.4,-14.7%,-6.3%,-26.2,5.0%
CC(=O)OC1CCC23CC1(C)CCC2C(C)(C)CC3OC(C)=O (centres undefined),5.8%,nt,-3.5%,-2.8%,nt,13.5%
CCCCCCNC(=O)CC(c1ccccc1)c1cc(Br)ccc1O (centres undefined),0.3%,-4.7,8.91µM*,-9.2%,3.5,18.3%
Cc1nc(NCc2ccccc2)c2nc(-c3ccccc3)n(CCCN3CCOCC3)c2n1,?,nt,?,1.8%,nt,-2.5%
CCc1ccc(NC(=O)CC2C(=O)N(c3cccc(C)c3)C(=O)N2C2CC2)cc1 (centres undefined),11.2µM*,nt,nt,nt,nt,4.6%
O=C(CCC(=O)N(CC(=O)NC1CCCC1)C1CCCC1)Nc1ccccn1,-8.0%,2.0,-9.9%,0.7%,-4.3,2.1%[38.3 µM]
CCc1ccc(C=NC23CN4CN(CN(C4)C2)C3)s1,7.94µM*,3.8,-10.7%,-0.4%,-21.5,5.3%[38.3 µM]
COc1ccccc1-n1cnnc1SCC(=O)c1cc(C)n(Cc2cccs2)c1C,1.26µM*,3.9,-18.5%,-12.0%,?,-7.8%[38.3 µM]
COc1ccc(OC)c(Nc2nc(=O)c3cccnc3s2)c1,2µM*,nt,nt,nt,nt,6.8%
COC(=O)C(C)Sc1n[nH]c(=S)s1 (centres undefined),20µM*,-1.6,25.1µM*,-7.2%,-16.8,-7.5%[38.3 µM]
COc1ccc(NC(=O)c2sc3nc(-c4ccc(OC)cc4)cc(C(F)(F)F)c3c2N)cc1,nt,2.1,nt,nt,nt,nt
Cc1nc(Cl)c2c(n1)N(CC(N)=O)C(=O)CO2,6.9%,nt,-6.3%,3.9%,-109.0*,1.7%
Cc1nc2cncnc2n(-c2ccccc2)c1=O,?,nt,-18.9%,-1.0%,nt,-8.7%
C/C(=N/NC(=O)c1cccc(C)c1)c1c(O)cc(C)oc1=O,31.6µM*,-5.8,-25.3%,-2.6%,-100.0*,10.7%
CCOc1ccccc1Nc1nc(-c2sc(NC(=O)c3ccco3)nc2C)cs1,-3.7%,0.3,-21.6%,-20.2%,-10.8,9.8%[38.3 µM]
Cn1cccc1C(=O)Nc1nc(-c2ccccn2)cs1,14.1µM*,-2.5,28.2µM*,-0.7%,34.7,5.8%[38.3 µM]
Oc1ccc(Cl)cc1N=Cc1sc2ccccc2c1Cl,?,nt,nt,nt,nt,-2.1%
CCN(CC)S(=O)(=O)c1ccc(N2CCOCC2)c(NC(=O)Cc2ccccc2F)c1,?,nt,-5.9%,-3.8%,60.1,7.7%
CCOC(=O)c1c(-c2cccs2)csc1NC(=O)CCCC(=O)O,-4.9%,?,-25.5%,1.8%,98.1,10µM*
CCOc1c(Br)cc(CNc2ccc3c(c2)OCCO3)cc1OC,1.6%,0.2,?,-3.7%,-97.5*,37.2%[38.3 µM]
CCOC(=O)CSc1nc2cc3c(cc2cc1C)OCO3,7.0%,nt,nt,nt,nt,10.7%
O=C(Cn1ccc(C(F)(F)F)n1)Nc1cccc(S(=O)(=O)N2CCCCC2)c1,-1.0%,nt,nt,nt,nt,2.8%
SMILES,ALDH1A1 inh,IMPase cell inh,HPGD block,ALOX12 inhib,PNC assembly inh,IMPase Li cell
Cc1ccc(SCCNC(=S)Nc2ccc(C)c(C)c2)cc1,?,8.9,-9.2%,25.1µM*,59.6,39.8%[38.3 µM]
COCCn1c(SCC#N)nnc1-c1ccc([N+](=O)[O-])cc1,0.3%,nt,nt,nt,nt,8.6%
CCOc1c2ccc(C(=O)NCCc3ccc(C)cc3)cc2nn1CC,?,3.1,?,3.6%,-112.6*,1.0%[38.3 µM]
Cc1cccc(N2C(=O)C(CC(=O)Nc3cccc(F)c3)N(CCc3ccncc3)C2=O)c1 (centres undefined),-4.0%,nt,nt,nt,nt,12.4%
COc1cccc(OC)c1-c1nn2c(-c3ccco3)nnc2s1,?,-2.2,15.8µM*,-7.1%,?,-17.8%[38.3 µM]
CC1=NN(C(N)=S)C(=O)C1N=Nc1cccc2ccccc12 (centres undefined),14.1µM*,nt,nt,nt,nt,18.2%
